A number with no mark means an inactive call. Inconclusive results are not listed. Calls of active or inactive are those of the source. Unless noted, the call rests on the fitted dose curve; in most records, active means well fitted curve in the direction sought with a large enough effect in the repeat runs; inconclusive means weak or mixed curves; inactive means no such curve, though single readings can be large; an effect the other way counts as inactive or inconclusive.

A short description of assay [1]: qHTS assay to identify small molecule agonists of the TGF-beta/Smad signaling pathway (AID 1346859; active means well fitted activation curve with a large enough effect in the signal ratio in the repeat runs, not every such curve was filed as active; the % refers to the signal ratio; further: series mostly up to about 77 µM). The method, boiled down:
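Dual-wavelength fluorescence (460/530 nm emission) quantified beta-lactamase expression under the Smad binding element in HEK 293T cells following 5 hr compound treatment at 37 C.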
Background: In qHTS, concentration-response curves come from the screen itself.

Assay [2] addresses Thyrotropin-releasing hormone receptor (Homo sapiens) (UniProt P34981). As to the kind of experiment: qHTS assay to identify small molecule antagonists of the thyrotropin-releasing hormone receptor (TRHR) signaling pathway (AID 1346877; active means well fitted inhibition curve with a large enough effect in the repeat runs, not every such curve was filed as active; further: series mostly up to about 51 µM). The procedure, abridged: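 Intracellular calcium fluorescence, read kinetically every second over 3 min, reports TRH-evoked signalling in HEK293 cells carrying TRHR. Test compounds were added 5 min ahead of a 1 nM TRH challenge.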

Assay [3] has the same target. Kind of assay: qHTS assay to identify small molecule agonists of the thyrotropin-releasing hormone receptor (TRHR) signaling pathway (AID 1346891; calls by dose curve;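 further: HEK293 cells expressing TRHR with calcium dye readout; series mostly up to about 58 µM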). The procedure, abridged: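 Kinetic fluorescence (3 min, 1 s intervals) reported intracellular calcium after compound transfer onto TRHR-Hek293 cells pre-loaded with dye for 2 h at 37 °C.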
A short description of assay [4]: Human pregnane X receptor (PXR) small molecule agonists, qHTS cell viability counter screen (AID 1346977). Further: nearly all actives have a fitted effect of over 50% in size. The method, boiled down: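 HepG2 cells stably carrying the PXR-Luc reporter are cultured with 5% charcoal-stripped FBS and treated with compounds for 24hr. CellTiter-Fluor is added at 23hr and fluorescence is read after 1hr.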
The nature of assay [5]: Caspase-3/7 induction in HepG2 cells by small molecules, qHTS assay (AID 1346978). Further: nearly all actives have a fitted effect of over 15% in size. The method, boiled down:
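Wild-type HepG2 cells (2,000/well) were settled 5 h at 37 C, 5% CO2, then exposed to compounds in DMSO for 17 h. Caspase-3/7 activity was read by luminescence 30 min after adding Caspase-Glo 3/7 reagent at room temperature.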

Assay [6] is described as follows: Caspase-3/7 induction in CHO-K1 cells by small molecules, qHTS cell viability counter screen (AID 1346979). Further: nearly all actives have a fitted effect of over 35% in size. The procedure, abridged:
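Seeding: 1,500 CHO-K1 cells/well. Rest: 5hr, 37C. Treatment: compounds in DMSO, 16hr. Read: CellTiter-Fluor, 1hr, fluorescence.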

A short description of assay [7]: Caspase-3/7 induction in CHO-K1 cells by small molecules, qHTS assay (AID 1346980). Further: nearly all actives have a fitted effect of over 15% in size. The method, boiled down:
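Wild-type cells were seeded at 1,500 per well and settled 5 hr at 37 C, 5% CO2, then exposed to DMSO-dissolved compounds for 17 hr. Caspase-Glo 3/7 reagent was added, and luminescence was read after 30min at room temperature.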

A short description of assay [8]: Caspase-3/7 induction in HepG2 cells by small molecules, qHTS cell viability counter screen (AID 1346981). Further: series mostly up to about 92 µM; nearly all actives have a fitted effect of over 30% in size. The procedure, abridged: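 HepG2, WT, 2,000 cells/well; 5 hr pre-incubation 37 C/5% CO2; compound pin-transferred from DMSO; 16 hr exposure; CellTiter-Fluor, 1 hr; fluorescence read.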
For assay [9], the target named is Cytochrome P450 2D6 (Homo sapiens) (UniProt P10635). Kind of assay: Cytochrome P450 Family 2 Subfamily D Member 6 (CYP2D6) small molecule antagonists: luciferase reporter qHTS assay (AID 1671196). Further: nearly all actives have a fitted effect of over 50% in size. Further: potency means the concentration at half of the fitted maximal effect. The method, boiled down: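 Read-out is luminescence from luciferin formed by CYP2D6 turnover of a proluciferin substrate, recorded as relative luminescence units. Reactions ran 1 h at room temperature after NADPH regeneration solution was added.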

The target of assay [10] is Cytochrome P450 2C9 (Homo sapiens) (UniProt P11712). As to the kind of experiment: Cytochrome P450 Family 2 Subfamily C Member 9 (CYP2C9) small molecule antagonists: luciferase reporter qHTS assay (AID 1671198). Further: nearly all actives have a fitted effect of over 50% in size. Further: potency means the concentration at half of the fitted maximal effect. The procedure, abridged: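 CYP2C9 activity was measured with a P450-Glo proluciferin substrate. Enzyme–substrate mix was held with compound for 10 min at room temperature, then NADPH regeneration solution was added for 1 h at 37C. Luciferin product was read as luminescence.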
Background: In a reporter assay the amount or activity of a reporter protein is the signal.

Assay [11] concerns the target Cytochrome P450 1A2 (Homo sapiens) (UniProt P05177). As to the kind of experiment: Cytochrome P450 Family 1 Subfamily A Member 2 (CYP1A2) small molecule antagonists: luciferase reporter qHTS assay (AID 1671199). Further: nearly all actives have a fitted effect of over 50% in size. Further: potency means the concentration at half of the fitted maximal effect. The method, boiled down:
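P450-Glo CYP1A2, 1536-well qHTS: enzyme/proluciferin substrate + cpd (DMSO), 10 min RT; NADPH regen, 1 h RT; detection reagent, 20 min; luminescence, RLU.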

In assay [12] the target is Voltage-gated inwardly rectifying potassium channel KCNH2 (Homo sapiens) (UniProt Q12809). As to the kind of experiment: Human Ether-a-go-go-Related Gene (hERG) channel small molecule antagonists: fluorescence cell-based qHTS assay (AID 1671200). The method, boiled down:
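First, 1000 cells per well are seeded and cultured overnight at 37 C. Next, FluxOR II dye is loaded for 1 h at room temperature, protected from light. After 10 more minutes, stimulus is added and fluorescence is read.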

For assay [13], the target named is Cytochrome P450 3A4 (Homo sapiens) (UniProt P08684). Kind of assay: Cytochrome P450 Family 3 Subfamily A Member 4 (CYP3A4) small molecule antagonists: luciferase reporter qHTS assay (AID 1671201). Further: nearly all actives have a fitted effect of over 50% in size. Further: potency means the concentration at half of the fitted maximal effect. The method, boiled down: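 Enzyme and proluciferin substrate are mixed with test chemicals for 10 min, then NADPH regeneration system drives turnover for 1 h at room temperature. A detection reagent halts the reaction; luminescence after 20 min gives relative activity.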

Assay [14] deals with Nuclear receptor subfamily 1 group I member 2 (Homo sapiens) (UniProt O75469). As to the kind of experiment: Human pregnane X receptor (PXR) small molecule agonists, qHTS assay (AID 1346982). Further: nearly all actives have a fitted effect of over 35% in size. The procedure, abridged: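 Luciferase signal from ONE-Glo (30 min, room temperature) measured activation of hPXR-driven CYP3A4 reporter expression in PXR-Luc HepG2 cells treated with compounds for 24 hr at 37 C.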

For assay [15], the target named is Cytochrome P450 2C19 (Homo sapiens) (UniProt P33261). Kind of assay: Cytochrome P450 Family 2 Subfamily C Member 19 (CYP2C19) small molecule antagonists: luciferase reporter qHTS assay (AID 1671197). Further: nearly all actives have a fitted effect of over 65% in size. Further: potency means the concentration at half of the fitted maximal effect. The procedure, abridged: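 Compounds were tested on CYP2C19 activity via proluciferin conversion to luciferin. The 37C, 1 h reaction followed NADPH addition; detection reagent stopped it.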

Assay [16] addresses Nuclear receptor subfamily 1 group I member 2 (Rattus norvegicus) (UniProt Q9R1A7). As to the kind of experiment: Rat pregnane X receptor (rPXR) activation by small molecules, qHTS assay (AID 1346983). Further: nearly all actives have a fitted effect of over 20% in size. To be noted: rPXR luciferase reporter cells, One-Glo luminescence, 24 h; max activation: stronger effect = higher value. The method, boiled down: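 Cell-based rPXR luciferase reporter assay, 2,000 cells per well, rested 5hr at 37 C before compound addition in DMSO, then 24 hr at 37 C. One-Glo reagent was added and luminescence read after 30 min at room temperature.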
On the % scale 0 is the no-effect control and ±100 the full control effect.

Cytochrome P450 2C19 (Homo sapiens), sequence (P33261 whole entry, looked up): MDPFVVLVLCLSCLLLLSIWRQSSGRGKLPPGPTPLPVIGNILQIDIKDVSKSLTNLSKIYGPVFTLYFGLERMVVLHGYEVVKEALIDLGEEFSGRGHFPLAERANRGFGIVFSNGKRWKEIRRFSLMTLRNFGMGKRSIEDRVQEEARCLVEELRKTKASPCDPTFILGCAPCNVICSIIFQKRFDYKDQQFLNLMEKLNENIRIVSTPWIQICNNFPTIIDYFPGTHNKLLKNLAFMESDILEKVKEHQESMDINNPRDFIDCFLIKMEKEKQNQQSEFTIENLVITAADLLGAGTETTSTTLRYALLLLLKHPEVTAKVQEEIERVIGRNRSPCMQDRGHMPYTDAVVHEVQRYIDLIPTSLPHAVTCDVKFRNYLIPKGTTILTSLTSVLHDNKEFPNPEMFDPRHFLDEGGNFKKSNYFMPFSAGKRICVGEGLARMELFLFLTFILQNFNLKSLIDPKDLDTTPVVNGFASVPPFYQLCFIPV
Cytochrome P450 3A4 (Homo sapiens), sequence (P08684 whole entry, looked up): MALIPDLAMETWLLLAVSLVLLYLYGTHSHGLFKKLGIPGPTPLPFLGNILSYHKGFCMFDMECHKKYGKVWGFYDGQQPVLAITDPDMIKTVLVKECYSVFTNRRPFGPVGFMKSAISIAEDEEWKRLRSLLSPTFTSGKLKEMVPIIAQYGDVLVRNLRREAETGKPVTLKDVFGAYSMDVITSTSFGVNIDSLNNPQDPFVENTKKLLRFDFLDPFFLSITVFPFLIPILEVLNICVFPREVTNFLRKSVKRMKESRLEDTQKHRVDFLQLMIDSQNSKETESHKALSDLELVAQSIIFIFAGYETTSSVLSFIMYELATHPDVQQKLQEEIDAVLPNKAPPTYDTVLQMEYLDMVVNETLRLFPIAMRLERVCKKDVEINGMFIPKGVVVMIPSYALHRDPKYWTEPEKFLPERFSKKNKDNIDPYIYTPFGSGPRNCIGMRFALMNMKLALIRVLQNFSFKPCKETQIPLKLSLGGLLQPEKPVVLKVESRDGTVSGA
Cytochrome P450 2D6 (Homo sapiens), sequence (P10635 whole entry, looked up): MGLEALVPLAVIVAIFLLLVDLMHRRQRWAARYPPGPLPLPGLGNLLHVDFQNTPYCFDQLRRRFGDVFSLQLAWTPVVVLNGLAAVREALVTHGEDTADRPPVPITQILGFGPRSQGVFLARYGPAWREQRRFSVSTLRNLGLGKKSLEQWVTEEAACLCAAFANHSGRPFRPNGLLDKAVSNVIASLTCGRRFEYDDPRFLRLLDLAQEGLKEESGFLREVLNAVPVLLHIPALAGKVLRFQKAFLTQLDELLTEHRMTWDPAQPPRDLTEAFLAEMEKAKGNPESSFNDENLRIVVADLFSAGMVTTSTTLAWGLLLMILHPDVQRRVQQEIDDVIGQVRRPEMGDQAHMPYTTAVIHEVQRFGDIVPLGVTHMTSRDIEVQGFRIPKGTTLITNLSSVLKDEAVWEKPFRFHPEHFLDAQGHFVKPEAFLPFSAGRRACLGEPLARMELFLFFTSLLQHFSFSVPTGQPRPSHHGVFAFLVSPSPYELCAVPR
Voltage-gated inwardly rectifying potassium channel KCNH2 (Homo sapiens), sequence (Q12809 whole entry, looked up): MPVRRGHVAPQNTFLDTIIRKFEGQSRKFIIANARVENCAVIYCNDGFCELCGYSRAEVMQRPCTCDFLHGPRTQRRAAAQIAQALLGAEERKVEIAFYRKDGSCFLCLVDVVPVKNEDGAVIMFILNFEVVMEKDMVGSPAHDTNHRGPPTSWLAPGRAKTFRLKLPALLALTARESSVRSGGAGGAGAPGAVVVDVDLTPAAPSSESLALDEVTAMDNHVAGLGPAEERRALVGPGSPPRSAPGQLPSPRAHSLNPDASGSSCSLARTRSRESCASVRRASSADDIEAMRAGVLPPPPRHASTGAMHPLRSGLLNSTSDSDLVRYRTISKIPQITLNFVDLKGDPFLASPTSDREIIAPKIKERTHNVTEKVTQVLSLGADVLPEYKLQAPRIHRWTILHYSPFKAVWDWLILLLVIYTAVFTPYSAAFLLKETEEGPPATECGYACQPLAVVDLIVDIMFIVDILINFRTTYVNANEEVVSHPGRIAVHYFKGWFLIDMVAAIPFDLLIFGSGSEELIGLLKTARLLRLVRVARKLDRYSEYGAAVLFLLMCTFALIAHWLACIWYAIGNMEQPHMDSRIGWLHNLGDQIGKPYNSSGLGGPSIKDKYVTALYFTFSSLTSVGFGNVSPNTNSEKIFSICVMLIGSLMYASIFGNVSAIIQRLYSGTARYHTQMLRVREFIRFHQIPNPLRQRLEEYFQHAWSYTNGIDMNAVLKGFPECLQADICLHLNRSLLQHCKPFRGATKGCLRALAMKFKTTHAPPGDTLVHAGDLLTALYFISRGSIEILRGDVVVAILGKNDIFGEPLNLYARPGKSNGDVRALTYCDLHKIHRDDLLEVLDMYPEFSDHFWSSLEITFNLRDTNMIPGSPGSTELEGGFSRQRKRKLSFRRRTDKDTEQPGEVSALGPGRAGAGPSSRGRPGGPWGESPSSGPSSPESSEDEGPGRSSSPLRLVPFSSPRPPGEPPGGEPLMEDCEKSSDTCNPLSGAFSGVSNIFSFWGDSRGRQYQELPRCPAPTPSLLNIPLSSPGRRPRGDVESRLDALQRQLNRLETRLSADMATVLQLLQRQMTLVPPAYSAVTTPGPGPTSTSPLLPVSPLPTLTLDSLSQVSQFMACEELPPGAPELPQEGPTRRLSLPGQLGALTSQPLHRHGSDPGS
Nuclear receptor subfamily 1 group I member 2 (Homo sapiens), sequence (O75469 whole entry, looked up): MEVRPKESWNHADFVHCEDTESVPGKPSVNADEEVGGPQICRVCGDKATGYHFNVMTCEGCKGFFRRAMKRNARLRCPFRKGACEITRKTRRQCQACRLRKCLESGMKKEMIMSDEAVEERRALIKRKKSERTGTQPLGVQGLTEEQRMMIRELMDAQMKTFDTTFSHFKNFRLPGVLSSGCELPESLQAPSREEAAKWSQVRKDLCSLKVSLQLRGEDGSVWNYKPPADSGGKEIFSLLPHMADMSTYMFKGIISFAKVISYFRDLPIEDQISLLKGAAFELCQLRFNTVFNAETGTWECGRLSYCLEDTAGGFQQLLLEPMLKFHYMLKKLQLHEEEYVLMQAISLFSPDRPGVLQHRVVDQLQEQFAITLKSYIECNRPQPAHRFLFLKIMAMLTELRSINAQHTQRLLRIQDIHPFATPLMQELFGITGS
Cytochrome P450 1A2 (Homo sapiens), sequence (P05177 whole entry, looked up): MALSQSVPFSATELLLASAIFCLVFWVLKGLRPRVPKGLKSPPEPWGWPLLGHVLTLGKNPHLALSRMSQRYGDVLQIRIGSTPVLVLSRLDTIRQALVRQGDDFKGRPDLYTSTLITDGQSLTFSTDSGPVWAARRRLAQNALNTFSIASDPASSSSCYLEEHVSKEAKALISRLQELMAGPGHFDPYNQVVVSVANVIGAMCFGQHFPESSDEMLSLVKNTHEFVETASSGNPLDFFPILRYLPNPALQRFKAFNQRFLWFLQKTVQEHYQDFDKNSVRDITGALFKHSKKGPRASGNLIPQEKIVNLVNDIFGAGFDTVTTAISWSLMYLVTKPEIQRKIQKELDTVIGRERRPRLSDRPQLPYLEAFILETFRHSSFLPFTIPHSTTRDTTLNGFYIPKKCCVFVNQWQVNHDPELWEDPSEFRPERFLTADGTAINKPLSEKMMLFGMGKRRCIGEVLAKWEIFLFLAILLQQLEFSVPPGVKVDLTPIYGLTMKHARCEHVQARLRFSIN
Cytochrome P450 2C9 (Homo sapiens), sequence (P11712 whole entry, looked up): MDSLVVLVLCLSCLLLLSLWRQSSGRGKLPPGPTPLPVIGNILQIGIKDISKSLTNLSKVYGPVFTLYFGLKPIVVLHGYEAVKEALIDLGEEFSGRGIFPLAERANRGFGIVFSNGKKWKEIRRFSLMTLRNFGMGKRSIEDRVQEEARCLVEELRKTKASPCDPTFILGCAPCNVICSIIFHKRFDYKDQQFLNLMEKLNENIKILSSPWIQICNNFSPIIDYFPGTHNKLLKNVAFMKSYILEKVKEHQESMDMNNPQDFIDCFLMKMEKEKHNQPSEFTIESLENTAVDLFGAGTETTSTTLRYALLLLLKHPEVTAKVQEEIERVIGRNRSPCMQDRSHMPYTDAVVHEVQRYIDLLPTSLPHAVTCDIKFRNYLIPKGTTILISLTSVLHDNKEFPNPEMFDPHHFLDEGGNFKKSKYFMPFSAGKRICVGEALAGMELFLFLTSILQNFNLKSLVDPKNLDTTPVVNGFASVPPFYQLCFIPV
Thyrotropin-releasing hormone receptor (Homo sapiens), sequence (P34981 whole entry, looked up): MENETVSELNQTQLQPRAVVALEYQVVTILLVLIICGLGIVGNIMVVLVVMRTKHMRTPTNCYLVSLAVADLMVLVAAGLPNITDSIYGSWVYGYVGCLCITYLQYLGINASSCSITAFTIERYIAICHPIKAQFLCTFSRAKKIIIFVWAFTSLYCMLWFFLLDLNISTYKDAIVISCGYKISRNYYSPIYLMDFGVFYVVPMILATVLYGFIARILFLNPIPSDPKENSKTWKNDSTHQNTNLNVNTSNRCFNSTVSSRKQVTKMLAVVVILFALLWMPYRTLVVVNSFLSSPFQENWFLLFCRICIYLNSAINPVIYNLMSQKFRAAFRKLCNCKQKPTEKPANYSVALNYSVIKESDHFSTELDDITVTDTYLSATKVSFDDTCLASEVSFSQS
Nuclear receptor subfamily 1 group I member 2 (Rattus norvegicus), sequence (Q9R1A7 whole entry, looked up): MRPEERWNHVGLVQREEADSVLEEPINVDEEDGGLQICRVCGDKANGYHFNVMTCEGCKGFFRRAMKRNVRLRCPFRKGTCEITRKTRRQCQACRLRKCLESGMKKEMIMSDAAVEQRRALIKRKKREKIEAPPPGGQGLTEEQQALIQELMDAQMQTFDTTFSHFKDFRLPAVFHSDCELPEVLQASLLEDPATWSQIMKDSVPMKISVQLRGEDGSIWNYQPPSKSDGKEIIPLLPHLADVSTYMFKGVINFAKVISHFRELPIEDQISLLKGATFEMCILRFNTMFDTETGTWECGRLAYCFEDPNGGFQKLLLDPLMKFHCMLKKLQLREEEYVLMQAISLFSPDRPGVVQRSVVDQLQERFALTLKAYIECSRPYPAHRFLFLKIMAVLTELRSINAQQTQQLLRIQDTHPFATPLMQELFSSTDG

Take `C/C(Cl)=C/CCl`: the molecule was classed as inactive in assay [1], in assay [2], in assay [4], in [5], in [7] and in assay [8]. For the same molecule, the Potency result in [3], in assay [6], in assay [9], in assay [10], in [11] and in assay [12] was “inactive” in each case. Besides, the Potency result in assay [13] is “inactive”.
With `CCCCCCCC(=O)N(C)C`, the molecule was classed as inactive in [1], in assay [2], in assay [4], in assay [5], in assay [7] and in [8]. In addition, the Potency entry in assay [3], in [6], in assay [9], in assay [10], in assay [11] and in assay [12] was “inactive” in each case.
Consider `CCCCCCCCCCCBr`, for which the molecule was classed as inactive in [1], in [2], in assay [4], in assay [5], in assay [7] and in assay [8]. For the same molecule, the Potency result in assay [3], in [14], in assay [9], in assay [15], in assay [10] and in [11] was “inactive” each time. The Potency entry in [12] and in assay [13] was “inactive” throughout.
Turning to `Cc1ccc(NC(N)=O)cc1`, the outcome in assay [1], in assay [2], in assay [4], in [7] and in assay [8] was inactive. Moreover, the Potency entry in assay [3], in assay [6], in [14], in assay [9], in [15] and in [10] was “inactive” in each case. Besides, the Potency entry in [12] was “inactive”. Further, the Potency in assay [11] is 40.2 µM (active).
For the molecule `Cc1ccccc1C#N`, the molecule was classed as inactive in assay [1], in assay [2], in [4], in assay [5], in assay [7] and in assay [8]. For the same molecule, the Potency result in assay [3], in assay [6], in assay [9], in assay [15], in assay [10] and in [11] was “inactive” in each case. The Potency entry in assay [12] and in assay [13] was “inactive” each time.
Take `CC(=O)SCC(CC(=O)c1ccc(C)cc1)C(=O)O` (configuration not stated): the call in assay [1], in [2], in assay [4], in [5], in assay [7] and in assay [8] was inactive. The Potency entry in assay [3], in assay [6], in assay [9], in assay [15], in [11] and in assay [12] was “inactive” throughout. Further, in assay [10], the Potency was 15.5 µM (active).
`CNC(=O)c1c(I)c(NC(C)=O)c(I)c(C(=O)O)c1I`: the molecule was classed as inactive in [1], in assay [2], in assay [4], in assay [5], in assay [7] and in assay [8]. In addition, the Potency result in [3], in [14], in assay [9], in assay [10], in assay [12] and in assay [13] was “inactive” each time.
As for `CC(C)(C)NCC(O)COc1cccc2c1CCC(=O)N2` (configuration not stated), the call in assay [1], in assay [2], in assay [4], in assay [5], in assay [7] and in assay [8] was inactive. For the same molecule, the Potency entry in assay [3], in [6], in [9], in assay [10], in assay [12] and in [13] was “inactive” each time. For the same molecule, in assay [16], the max activation is -2.26%.
With `CC(C)CC(O)Cc1ccccc1` (configuration not stated), the call in assay [1], in assay [2], in assay [4], in assay [5], in assay [7] and in [8] was inactive. The Potency result in assay [3], in [6], in assay [9], in [12] and in [13] was “inactive” each time. The Potency in [15] is 71 µM (active).
For the molecule `CC(=O)Nc1ccc(S(=O)(=O)Nc2cc(C)on2)cc1`, the molecule was called inactive in assay [1], in assay [2], in assay [4], in [5], in assay [7] and in assay [8]. Further, the Potency result in [3], in assay [6], in assay [9], in assay [15], in assay [10] and in [11] was “inactive” in each case. Besides, the Potency result in assay [12] and in [13] was “inactive” throughout.
Consider `COC(=O)/C=C(\C)CCC=C(C)C`, for which the molecule was classed as inactive in assay [1], in assay [2], in [4], in assay [5], in assay [7] and in [8]. For the same molecule, the Potency entry in assay [3], in assay [6], in assay [9] and in assay [12] was “inactive” throughout. In addition, the Potency in assay [15] is 25.2 µM (active); in [10], 39.9 µM (active); in assay [13] it was 31.7 µM (active).
For `NNC(=O)CCCCC(=O)NN`, the result in assay [1], in assay [2], in assay [4], in [5], in [7] and in assay [8] was inactive. Also, the Potency entry in assay [3], in [6], in assay [14] and in [12] was “inactive” throughout. The Potency in [11] is 31.7 µM (active); in assay [13] it was 11.2 µM (active).
As for `Cc1ccc(O)c(C(=O)c2ccccc2)c1`, the result in [1], in assay [2], in [4], in [5], in [7] and in assay [8] was inactive. In addition, the Potency entry in assay [3] and in assay [6] was “inactive” throughout. Also, the Potency was 11.4 µM (active) in [9], 1.01 µM (active) in assay [15], 5.69 µM (active) in [10] and 32 µM (active) in [13].

The values are drawn from PubChem BioAssay (Tox21).
